Laboratory results published in PubChem BioAssay (NCATS).
Results filed as inconclusive are left out. Active and inactive are the calls of the source. Calls come from the whole dose curve; as a rule, active = well fitted curve in the direction sought with a large enough effect; inconclusive = small, poorly fitted or top-dose-only effect, or another doubt; inactive = no such curve, though single readings can be large; an effect the other way counts as inactive or inconclusive.

Columns and labels:
[1] = MultiTox-Fluor Cytotoxicity Assay - LYMP1-001 - Live Cells (AID 947)
[2] = Cell Viability - LYMP1-002 - Assay at 16 hr (AID 948)
Summary of the method: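 Acute cytotoxicity is scored as a concentration-dependent fall in intracellular ATP in a human lymphoblastoid line (LYMP1-002) after 16 hr compound exposure at 37 C, measured by luciferase luminescence.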

[3] = MultiTox-Fluor Cytotoxicity Assay - LYMP1-002 - Live Cells (AID 955)
Summary of the method: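 After 16 h compound exposure at 37 C, live LYMP1-002 lymphoblastoid cells (2500/well) were quantified by cleavage of cell-permeant GF-AFC substrate, read at 405/510 nm after 60 min. Concentration-response fitted with Hill equation for AC50.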

[4] = MultiTox-Fluor Cytotoxicity Assay - LYMP1-003 - Dead Cells (AID 961); note: nearly all actives have a fitted effect of over 70% in size
Summary of the method: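 LYMP1-003 human lymphoblastoid cells (2500/well) exposed to compound 16 h at 37 C in complete medium; dead-cell protease read with bis-AAF-R110 fluorescence (Ex/Em 485/520) after 60 min at room temperature. Normalized to DMSO and 15 uM tetraoctylammonium bromide; AC50 from Hill fit.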

[5] = MultiTox-Fluor Cytotoxicity Assay - LYMP1-003 - Live Cells (AID 962);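 note: cytotoxic hits lower the live-cell protease signal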
Summary of the method: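 Live-cell protease activity (GF-AFC substrate, 405/510 nm, 60 min at room temperature) after 16 h, 37 C compound exposure of human lymphoblastoid LYMP1-003 cells; concentration-response fitted to the Hill equation for AC50.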

[6] = Cell Viability - LYMP1-003 - Assay at 24 hr (AID 963)
Summary of the method: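 Concentration-response qHTS: ATP loss measured by CellTiter-Glo luminescence after 24 h compound exposure at 37 C. Cells were LYMP1-003 human lymphoblastoid, 2500 per well. AC50 derived via standard Hill equation modeling.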

[7] = Cell Viability - LYMP1-003 - Assay at 40 hr (AID 964); note: series mostly up to about 92 µM; nearly all actives have a fitted effect of over 60% in size
Summary of the method: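 Viability is taken as cellular ATP, read by CellTiter-Glo luminescence after 40 h of compound exposure at 37 C. Cells: human lymphoblastoid line LYMP1-003 at 2500/well; AC50 values derived by Hill-equation fitting of concentration-response data.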

[8] = Cell Viability - LYMP2-003 (AID 965);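 note: cells exposed to compounds for 24 h before reading; nearly all actives have a fitted effect of over 50% in size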
Summary of the method: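 Acute cytotoxicity is scored as a concentration-dependent drop in intracellular ATP, measured by luciferase luminescence in human lymphoblastoid cells treated for 24 hours at 37 C. AC50 values derive from Hill-equation modelling.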

[9] = Cell Viability - LYMP2-004 (AID 966); note: nearly all actives have a fitted effect of over 65% in size
Summary of the method: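 AC50 values come from Hill modelling of concentration-dependent loss of intracellular ATP, measured by CellTiter-Glo luminescence. Human LYMP2-004 lymphoblastoid cells (2500/well) were exposed to compound for 24 h at 37 C.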

[10] = Cell Viability - LYMP2-005 (AID 967); note: series mostly up to about 92 µM
Summary of the method: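 qHTS viability screen in LYMP2-005 cells: 24 h at 37 C with compound, ATP luminescence via CellTiter-Glo, AC50 from Hill curves.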

[11] = Cell Viability - LYMP2-009 (AID 968); note: series mostly up to about 92 µM; nearly all actives have a fitted effect of over 55% in size
[12] = Cell Viability - LYMP2-011 (AID 969); note: nearly all actives have a fitted effect of over 60% in size
Summary of the method: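 Cytotoxicity qHTS with ATP content as read-out: lymphoblastoid cells (2500/well) exposed to compound for 24 h at 37 C, then luciferase luminescence measured. Concentration-response data fitted with the standard Hill equation to give AC50.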

[13] = Cell Viability - LYMP2-013 (AID 970); note: series mostly up to about 92 µM; nearly all actives have a fitted effect of over 55% in size
Summary of the method: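 qHTS cytotoxicity: ATP-dependent luminescence (CellTiter-Glo, 30 min room temperature) read after 24 h compound exposure at 37 C of 2500 LYMP2-013 lymphoblastoid cells per well. Concentration-response fitted with Hill equation to give AC50.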

[14] = Cell Viability - LYMP2-015 (AID 971); note: nearly all actives have a fitted effect of over 55% in size
Summary of the method: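 Cytotoxicity readout: decrease in intracellular ATP (CellTiter-Glo luminescence) in 2500 LYMP2-015 lymphoblastoid cells/well after 24 h compound exposure at 37 C. Concentration-response data fitted with the standard Hill equation to give AC50.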

[15] = Cell Viability - LYMP2-017 (AID 972); note: series mostly up to about 92 µM; nearly all actives have a fitted effect of over 55% in size
Summary of the method: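 CellTiter-Glo luminescence (cellular ATP, 30 min RT) measured cytotoxicity after 24 hr compound treatment at 37 C. Cells were a human lymphoblastoid line, LYMP2-017, plated at 2500/well and incubated 5 hr first; concentration-response fitted with Hill equation for AC50.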

[16] = Cell Viability - LYMP2-019 (AID 973); note: nearly all actives have a fitted effect of over 55% in size
Summary of the method: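 AC50 values come from Hill-equation fits of luminescent intracellular ATP (CellTiter-Glo, 30 min, room temperature) following 24 h compound exposure at 37 C. Cells: LYMP2-019 lymphoblastoid line, 2500 per well, in complete culture medium.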

[17] = Cell Viability - LYMP2-021 (AID 974); note: nearly all actives have a fitted effect of over 55% in size
Summary of the method: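 AC50 values come from Hill-equation fits to CellTiter-Glo luminescence (ATP content), read after 24 hour compound exposure at 37 C of 2500 LYMP2-021 lymphoblastoid cells/well; tetraoctylammonium bromide as positive control.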

[18] = Cell Viability - LYMP2-023 (AID 975)
Summary of the method: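 Intracellular ATP, read by CellTiter-Glo luminescence, reports viability after 24 hr compound exposure at 37 C. 2500 lymphoblastoid cells/well (LYMP2-023) seeded 5 hr beforehand; Hill fits give AC50; positive control tetraoctylammonium bromide.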

[19] = MultiTox-Fluor Cytotoxicity Assay - LYMP1-002 - Dead Cells (AID 960); note: nearly all actives have a fitted effect of over 60% in size
Summary of the method: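 Dead-cell fluorescence (Ex/Em 485/520) after 16 h compound exposure at 37 C of LYMP1-002 lymphoblastoid cells in complete medium; AC50 by Hill equation, with data scaled between DMSO and 15 uM tetraoctylammonium bromide.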

Measured: Potency

O=CNc1ccccc1
inactive: [1] | [2] | [3] | [4] | [5] | [6] | [7] | [8] | [9] | [10] | [11] | [12] | [13] | [14] | [15] | [16] | [17] | [18]

ClC/C=C/CCl
inactive: [1] | [3] | [19] | [4] | [5] | [6] | [7] | [8] | [10] | [11] | [12] | [13] | [14] | [15] | [17] | [18]

CCCCOCCOCCOCCCC
inactive: [1] | [2] | [3] | [19] | [4] | [5] | [6] | [7] | [8] | [9] | [10] | [11] | [12] | [13] | [14] | [15] | [16] | [17] | [18]

CCNc1ccccc1
inactive: [1] | [2] | [3] | [19] | [4] | [5] | [7] | [8] | [9] | [10] | [11] | [13] | [14] | [15] | [16] | [17] | [18]

c1ccc2c(c1)Oc1ccccc1S2
inactive: [1] | [2] | [3] | [19] | [4] | [5] | [6] | [7] | [8] | [10] | [11] | [12] | [13] | [14] | [15] | [16] | [17] | [18]

Cc1ccco1
inactive: [1] | [2] | [3] | [19] | [4] | [5] | [6] | [7] | [8] | [9] | [10] | [11] | [13] | [14] | [15] | [16] | [17] | [18]

Clc1cc(Cl)cc(Cl)c1
inactive: [1] | [2] | [3] | [19] | [4] | [5] | [6] | [7] | [8] | [9] | [10] | [11] | [12] | [13] | [14] | [15] | [16] | [17] | [18]

C1CCOC1
inactive: [1] | [2] | [19] | [4] | [5] | [6] | [7] | [8] | [9] | [10] | [11] | [12] | [13] | [14] | [15] | [16] | [17] | [18]

C=C(C)C(=O)OCCCCCCCCCC
inactive: [2] | [3] | [19] | [4] | [5] | [6] | [7] | [8] | [9] | [10] | [11] | [12] | [13] | [14] | [15] | [16] | [17] | [18]
